Only some compounds are listed: those with a hit (about 3.6% of all), similar ones and a draw of the others.
Wnt bcat act: activators of Wnt/beta-catenin signaling. AID 743398. activation, % at 9.35 µM. Wnt/beta-catenin reporter cell assay, activator, plate reader. hit rate 1.2% among 300,000; in the data active means activation above about 30%, passing the limit was not always enough; inconclusive means no clear call, values can overlap the other calls;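 further: 0% = neutral control wells and 100% = positive control wells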
APOBEC3G inh: blocks human APOBEC3G single-stranded DNA deamination; inhibition, % at 20 µM; hit rate 0.28% among 330,000; recombinant A3G, ssDNA deamination FAM/TAMRA fluorescence; Q9HC16;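 active means inhibition of at least 40% at 20 µM, with no more than 30% in the related APOBEC3A deaminase screen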;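 further: plate controls were DMSO wells with A3G for no effect and wells lacking A3G enzyme for full effect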
esBAF inh: blocks esBAF chromatin remodeling in mouse ES cells | reporter increase, % at 12.5 µM | hit rate 2% among 350,000 | Bmi1-luciferase knock-in reporter, 24 h; 100% = twice the neutral-well signal | AID 602393; in the data active means activation above about 40%; inconclusive means no clear call, values can overlap the other calls;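 further: 0% = median of the plate's neutral control wells and 100% = double that signal; a rise in the Bmi1 reporter signal indicates esBAF inhibition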
PHOSPHO1 inh: PHOSPHO1 (human) inhibition; hit rate 1.1% among 290,000; inhibition, % at 13.3 µM; AID 1565; Q8TCT1; recombinant PHOSPHO1, absorbance phosphatase assay; in the data active means inhibition above about 60%
Target sequence (Q8TCT1 whole entry, looked up): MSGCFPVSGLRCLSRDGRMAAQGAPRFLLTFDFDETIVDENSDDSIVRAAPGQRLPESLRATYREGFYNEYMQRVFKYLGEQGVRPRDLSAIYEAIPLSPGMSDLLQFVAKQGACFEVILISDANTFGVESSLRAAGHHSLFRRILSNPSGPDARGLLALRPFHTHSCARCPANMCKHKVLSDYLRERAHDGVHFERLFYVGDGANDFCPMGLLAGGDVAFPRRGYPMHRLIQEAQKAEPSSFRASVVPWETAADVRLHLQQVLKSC
MITF TRPM1 HTS: increases MITF-driven TRPM1 promoter luciferase signal; SK-MEL-5 TRPM1-promoter luciferase, 24 h; % of positive control, neutral wells = 0; activation, % at 12.5 µM; hit rate 0.75% among 300,000;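 active means mean activation of at least 80% with every replicate also reaching 80%; inconclusive means mean reaches 80% but some replicate falls short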;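 further: 0% = neutral control wells and 100% = parthenolide positive control wells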
APOBEC3A inh: blocks human APOBEC3A ssDNA deamination; P31941; recombinant A3A, FAM/TAMRA ssDNA deamination fluorescence; inhibition, % at 20 µM; hit rate 0.41% among 330,000; AID 493011;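 active means at least 40% inhibition at 20 µM here, with at most 30% in a related deaminase screen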;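 further: plate controls were A3A with DMSO for no effect and wells lacking A3A enzyme for full effect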
Numbers without * were called inactive; ? = inconclusive; · = not tested or not shown.

SMILES	Wnt bcat act	APOBEC3G inh	esBAF inh	PHOSPHO1 inh	MITF TRPM1 HTS	APOBEC3A inh
Cc1ccccc1-c1cnc(C(O)c2ccccc2)[nH]1 (stereo not drawn)	0	·	49*	·	·	·
CO[C@H]1CN(C)C(=O)c2ccc(NC(=O)Nc3cc(F)ccc3F)cc2OC[C@H](C)N(C)C[C@H]1C	·	·	-2	·	·	·
Cc1cccc(S(=O)(=O)N(C)C[C@H]2OCc3cn(nn3)CCCC(=O)N([C@@H](C)CO)C[C@H]2C)c1	·	·	0	·	·	·
CCOC(=O)c1c(N)sc2c1CCS(=O)(=O)C2	-3	29	-13	79*	·	4
Cc1ccc(NC(=O)c2cccc(Cl)c2)nc1	·	-3	28	-8	33	1
CC(=O)c1cccc(NC(=O)c2sc3nc4n(c(=O)c3c2C)CCCC4)c1	4	-5	49*	28	24	-5
COc1ccc(N2CCN(C(=O)Cn3nnc(-c4cccs4)n3)CC2)cc1	·	-9	-7	24	-11	-4
NC(=O)Cc1c[nH]c2cccc(O)c12	36*	-4	-2	-19	·	-9
COc1ccc2oc(C(=O)C3CC3)c(N)c2c1	4	0	67*	24	75	0
O=C(NCc1ccccn1)Nc1ccc2c(c1)OCO2	17	-5	51*	-11	18	-3
CCn1cnc2cc(NCc3ccc(N(C)C)cc3)ccc21	10	5	36	-17	9	6
CCOC(=O)Cn1c(=S)[nH]c2c(oc3ccc(Cl)cc32)c1=O	2	-6	0	93*	2	-4
O=C(c1ccccc1)N1CC[C@@H]2[C@H](CO)Nc3ccc(C#Cc4cccnc4)cc3[C@@H]21	·	·	-2	·	·	·
O=C(O)Cc1sc(Nc2ccccc2)nc1-c1cccs1	35*	-1	·	0	20	-10
Fc1ccc(Nc2nc(-c3ccncc3)cs2)cc1	28	-6	·	40	84*	1
CC(=O)N1N=C(c2ccccc2)CC1c1cn(C)c2ccccc12 (stereo not drawn)	90*	-2	32	0	-7	0
COc1ccc(-c2coc3cc(O)ccc3c2=O)cc1	47*	-3	15	·	76	1
COC(=O)c1ccc(-n2nnnc2SC)cc1	-2	15	-12	81*	·	1
COCCCNC(=O)c1c(NC(=O)c2cccs2)sc2c1CCCC2	-7	-3	-3	38	·	-1
C[C@H]1CN([C@@H](C)CO)C(=O)c2cc(C#Cc3ccc(F)cc3)cnc2O[C@H]1CN(C)C(=O)Nc1ccc(F)cc1	·	·	-1	·	·	·
Nc1ccc(N=Nc2ccccc2)c2ccccc12	-1	1	2	23	-5	3
O=C(Cc1ccccc1F)Nc1nc(-c2ccc(F)c(F)c2)cs1	9	-9	65*	24	83*	-1
COC(=O)c1sc(NC(=O)Cc2cccs2)nc1C	·	-6	42*	0	38	-7
C[C@@H]1CN([C@H](C)CO)C(=O)Cc2cc(NC(=O)Nc3ccc4c(c3)OCO4)ccc2O[C@H]1CN(C)Cc1ccc(-c2ccccc2)cc1	·	·	4	·	·	·
Cc1ccc(O)c(CNc2ccccn2)c1	·	-3	64*	9	·	1
Cc1cccc(Nc2nc(-c3ccc(O)c(O)c3)cs2)n1	8	-6	93*	31	·	0
CC(C)(C)c1ccc(C(=O)Nc2ccc(Cl)cc2)cc1	15	-1	·	3	99*	4
COc1cc(C)ccc1OCCOc1ccccc1Cl	·	14	77*	55	90*	-1
COc1cccc(-c2ccc3n(c2=O)C[C@H]2[C@H](CO)[C@@H](C(=O)NC4CCCC4)N[C@@H]32)c1	·	·	2	·	·	·
N/C(=N\OC(=O)c1cccs1)c1cccc(Br)c1	44*	-4	22	34	70	-4

Screens: PubChem BioAssay, several laboratories
